ChEMBL document CHEMBL3988442, “University of Dundee, Small-Polar-MMV Screening Library” (2021)
About 13,000 (27%) of roughly 48,000 compounds showed an effect of 50% or more. Some of the results follow.

These molecules were tested on Wolbachia pipientis (assay: Anti-Wolbachia Cell-Based Screen). Conditions: 5 µM.
Type: functional
Set-up: scale not given: in the data most compounds retested in dose-response had high values

SMILES	Percent Effect
CCOCC1CN(Cc2csc(C)n2)Cc2nccn2C1.O=C(O)C(F)(F)F (stereo not given)	-4.835%
COCCn1cc(C(=O)NC2CCS(=O)(=O)C2)c2ccccc2c1=O (stereo not given)	102%
CCN1Cc2cc(F)ccc2N(CC(O)C(F)(F)F)CCC1=O (stereo not given)	105.6%
C1CC(N2Cc3nnn(CC4CC4)c3C(COCC3CC3)C2)C1.O=C(O)C(F)(F)F (stereo not given)	96.7%
Cc1nocc1C(=O)N1CCc2c(CN(C)C)nn(C)c2C1	93.65%
COc1ccc(C(=O)Nc2cc(CC(C)C)nn2C)cc1	109.3%
COc1ccc(Cl)cc1CS(=O)(=O)Cc1cc(C)on1	6.419%
COc1ccc(Cc2ncc3c(n2)CN(C(=O)C2COCCO2)C3)cc1 (stereo not given)	-5.777%
COc1cc(CNC2CCN(c3ccccc3)C2)cc(OC)c1OC (stereo not given)	0.4794%
CN(C)Cc1nnc(C2CCCN(c3nccc4ccccc34)C2)n1C (stereo not given)	5.407%
c1cc2ccc(N3CCN(Cc4ccc5c(c4)OCO5)CC3)nc2[nH]1	-12.23%
CCNC(=O)[C@@H]1C[C@H](NC(=O)c2cncnc2C)CN1CCCSC	-8.18%
Cc1cc(C(=O)N2CC[C@H](N3CCOCC3)[C@H](CCCO)C2)c(C)n1C	-10.4%
COCC1(Nc2nc(C)nc3c2cnn3C)CCCC1	115.3%
Cc1nc(C)n(CC2CN(Cc3ccncc3)Cc3nccn3C2)n1.O=C(O)C(F)(F)F.O=C(O)C(F)(F)F (stereo not given)	-4.303%
Cc1c(CN2CC[C@@H](N3CCC(O)CC3)[C@H](O)C2)[nH]c2ccc(Cl)cc12	105.3%
CCOCc1cncc2c1CCN(C(=O)c1cscn1)C2.O=C(O)C(F)(F)F	95.41%
CN1CC[C@H]2[C@H](C[C@@H](CN3CCCC3)N2c2nccs2)C1.O=C(O)C(F)(F)F.O=C(O)C(F)(F)F.O=C(O)C(F)(F)F	105.1%
CCN(CC(=O)NC(C)C)C(=O)c1csc(Cc2ccccc2)n1	-19.99%
CNC(=O)C1CCCN(C(=O)c2ccccc2-n2cc(CN)cn2)C1 (stereo not given)	111.9%
Cc1cc(N2CCCN(C(=O)Cc3csc(C)n3)CC2)ccn1	-22.63%
Cn1ncc2c(=O)[nH]c(N3CCCC3c3cccc(Cl)c3)nc21 (stereo not given)	-9.423%
O=C(C1CCCC1)N1CCC(C2CCN(Cc3ccc(Cl)cc3)C2)CC1 (stereo not given)	14.43%
O=S1(=O)c2ccccc2C(O)CN1CCO (stereo not given)	120.8%

SMILES	Percent Effect
Cc1nn2cccnc2c1C(=O)N1CCCC(Nc2ccccc2)C1 (stereo not given)	-8.048%
Cc1cccc2c1nc(CCO)n2-c1ccc(C(=O)N2CCCC2)o1	4.629%
O=C(Cc1cccs1)N1CCC2(CC1)COCCN2CC1CC1.O=C(O)C(F)(F)F	-7.1%
Cc1ccoc1C(=O)N(CCN(C)C)Cc1ccccn1	-10.81%
CCc1nc(CN2CCCN(Cc3cnn(C)c3)CC2)no1	-7.215%
O=C(CN1CCCC1Cn1cccn1)NC1CCN(C2CC2)CC1 (stereo not given)	-5.086%
Cc1ccsc1C(=O)N1CCC2(CC(N(C)c3ccncn3)C2)C1 (stereo not given)	125%
FC(F)(F)Cn1ccnc1CN1CCCC1c1noc(C2CC2)n1 (stereo not given)	2.411%
CCS(=O)(=O)N1CCCC(c2nccn2Cc2cccnc2)C1 (stereo not given)	-2.411%
CC(C)C(C)(C#N)NC(=O)Cn1cc(Cl)cn1 (stereo not given)	-4.371%
CNc1cncc(C2CCCN2Cc2ccccc2OCC(=O)O)n1 (stereo not given)	-10.59%
Cc1occc1C(=O)Nc1cccc(C(=O)OCC2CCCN2)c1.Cl (stereo not given)	-3.308%
CC(NCc1nnc2n1CCCC2)c1nc(-c2cccs2)no1 (stereo not given)	-0.8773%
Cc1ccsc1CN1CCn2c(COc3cccnc3)cnc2C1C.O=C(O)C(F)(F)F.O=C(O)C(F)(F)F (stereo not given)	105.4%
CCOCC1CN(C(=O)c2cnoc2C)Cc2cn(CC3CC3)nc21 (stereo not given)	-17.44%
O=C1CCC(=O)N1c1nn(Cc2ccccc2)cc1Cl	98.19%
CNc1nc(C(=O)N2CCn3nc(C(=O)OC)cc3C2)cs1	99.12%
O=C(C1CCOC1)N1CCN(Cc2ccncc2)c2ncccc2C1 (stereo not given)	109.7%
CCc1[nH]ncc1C(=O)N1CCCC(n2nc(C)nc2C)C1 (stereo not given)	-3.385%
O=C(COCc1ccccc1Cl)N1CCCC(n2ccnc2)C1 (stereo not given)	103.7%
Cc1c(Br)cccc1C(=O)NCc1cnn(C)c1	-14.4%
CC(NCc1ccc(Cl)o1)c1nnc2n1CCCC2 (stereo not given)	-1.685%
CC(=O)NCCC1CCN(c2nc(C(C)(C)C)nc3c2cnn3C)CC1	-2.953%
CCN(C)C(=O)c1ccc2c(c1)C(c1nc[nH]n1)CN2S(C)(=O)=O (stereo not given)	-2.777%

SMILES	Percent Effect
Cc1nc(CC(=O)N2c3ccccc3OCC2C)cs1 (stereo not given)	-16.16%
COc1ccc(F)c(NCc2cnn(C3CCS(=O)(=O)C3)c2)c1 (stereo not given)	7.936%
COc1ccccc1NC(=O)CSC1CCc2ccccc2NC1=O (stereo not given)	14.42%
CS(=O)(=O)NCCCNc1ccc(C(F)(F)F)cc1C#N	-7.983%
Cc1nn(C)c2nc(N3CCC(C(O)Cc4ccccc4)CC3)sc12 (stereo not given)	-11.76%
Cc1nccn1-c1ccc(=O)n(CCNC(=O)c2cccs2)n1	125.6%
COc1cccc(CNC2CCCOc3cc(C)ccc32)n1 (stereo not given)	-12.28%
COc1cccc(CC(=O)N2CCc3ncnc(NCCO)c3CC2)c1	-0.2896%
Cc1cc(C(=O)NC2(c3cccc(F)c3)CCOCC2)no1	-27.95%
Cc1cc2n(n1)CC(CNC1CCN(c3ccccn3)CC1)CN2 (stereo not given)	4.836%
C=Cn1ncc(CN2C[C@@H]3CCCN3C[C@H]2CCSC)c1C	-0.7089%
COc1cc(/C=C/c2ncc(C(=O)O)s2)cc(Cl)c1OC	96.03%
c1cncc(CN2CCC(NCCc3ccc4c(c3)OCO4)CC2)c1	3.399%
O=C(CCN1CCCC1=O)NCc1cccnc1Oc1ccccc1	-4.21%
CC(C)C(=O)Nc1cc(C(=O)NC2CC(C)(C)NC(C)(C)C2)nn1C	-26.3%
CC(NCC(=O)Nc1ccc(N2CCCCCC2)cc1)c1cccs1 (stereo not given)	140.9%
CS(=O)(=O)N1CCCCC12CCCN(Cc1nccs1)C2.O=C(O)C(F)(F)F (stereo not given)	-3.648%
Cc1ccc(-n2nnc(CC(=O)N3CCOCC3)c2C)cc1	-5.261%
COCCN1CCN(C(=O)NC2CC2)Cc2ccc(C)nc21.O=C(O)C(F)(F)F	-6.778%
Cn1ccnc1CNc1ccc(F)c(N2CCCS2(=O)=O)c1	0.7519%
Cc1nc(C2CCCN2Cc2cc(Cl)c3c(c2)OCO3)no1 (stereo not given)	-3.682%
CN1CCN(C(=O)[C@H]2CC[C@@H]3[C@@H](CCN3Cc3ccsc3)O2)CC1.O=C(O)C(F)(F)F.O=C(O)C(F)(F)F	-13.28%
Cc1nc2n(n1)CC(NCc1cc(Cl)c3c(c1)OCCO3)CC2 (stereo not given)	95.39%
O[C@@H]1C[C@@H](c2nc(-c3ccccc3)no2)N(C2CCOCC2)C1	-15.45%

SMILES	Percent Effect
Cc1[nH]ncc1C(C)NCc1cccnc1 (stereo not given)	-9.734%
COc1ccc(CN2CCCN(c3cc(C(N)=O)ccn3)CC2)cc1	15.11%
CN(C)C(=O)N1CCOCC2(CCN(c3ccccn3)C2)C1.O=C(O)C(F)(F)F (stereo not given)	-12.67%
O=C(O)C(F)(F)F.O=C1CO[C@@H]2CN(CC3CCOC3)C[C@H]2N1Cc1cccc(F)c1 (stereo not given in full)	18.32%
Cn1cccc1C(=O)N1CCO[C@@H]2CN(Cc3ccco3)C[C@@H]2C1	74.97%
Cc1cccc(Nc2cc(C)nc(C3CCCCN3CC(N)=O)n2)n1 (stereo not given)	123.2%
O=C(Nc1cccnc1)[C@H]1CO[C@H]2CCN(c3ncc(F)cn3)C[C@H]2C1.O=C(O)C(F)(F)F.O=C(O)C(F)(F)F	-5.908%
O=c1ccc(-n2cccn2)nn1CCNS(=O)(=O)c1ccc(F)c(Cl)c1	8.551%
c1ccc(Cc2nnc(CN3CCCC3Cn3cccn3)o2)cc1 (stereo not given)	131.9%
O=S(=O)(CC1CCOCC1)NCc1ccnc(O)c1	1.758%
N#CCCN(C(=O)CCc1cccnc1)c1ccc2c(c1)OCCO2	88.06%
Cn1cc(C(=O)N2CCCC(c3ccncc3)C2)cn1 (stereo not given)	78.37%
Brc1cnc(NCCCOCC2CCOCC2)nc1	13.33%
O=C(CN1C=Nc2ccccc2S1(=O)=O)NCCc1cccs1	3.571%
Cc1cnn(C2CN(c3nc(-c4ccncc4)nc4c3CCC4)C2)c1	-2.167%
CC(C)c1nc(/C=C/c2cnn(-c3ccccc3)c2)ncc1C(=O)O	-2.711%
O=C1[C@H]2CC[C@H](CN(S(=O)(=O)c3ccccc3)C2)N1Cc1cscn1	20.83%
CN(c1cccnn1)[C@@H]1CC[C@@H]2CN(Cc3cccc(C(=O)O)c3)C[C@@H]21	111.9%
CC(C)N(C)CC(=O)NCC(Cc1ccc(F)cc1)C(N)=O (stereo not given)	103.5%
COCCO[C@H]1CCN(C(=O)c2ccsc2)[C@H]1Cc1ccncc1	-3.115%
Cc1noc(C2CCCN(C(=O)c3cc(Cl)ccc3F)C2)n1 (stereo not given)	-1.909%
CCOc1ccnc(NCCc2nc(C)cc(=O)[nH]2)n1	25.33%
COc1cccc(CNC(=O)C(C)n2ccnc2C(C)C)c1OC (stereo not given)	-21%
